The source of these data is PubChem BioAssay AID751 (NMMLSC, 2007).

Screen size: about 24,000 compounds; about 40 (0.2%) were called active. The entries come from a sample that favours actives as a whole. Unmarked numbers belong to inactive results.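 How the source made its calls: active means inhibition of disassembly above about 33% (limit read from the data); inconclusive means likely self-fluorescent, control bead median signal at least 40; inactive means the rest.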

The experiment has as its system 26S proteasome (yeast, GFP-tagged, ATP-dependent disassembly). The experiment is described as follows: blockers of yeast 26S proteasome breakdown – biochemical, bead-based flow cytometry, GFP-tagged proteasome, primary screen (AID 751).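 Further: plate controls were ATP control with full disassembly for no effect and ATP-gamma-S intact proteasomes for full effect; higher percent means more bead fluorescence retained so stronger block of disassembly.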 To be noted: anti-FLAG beads, hits give high values, concentration not given here. On the technique in general: Flow cytometry measures light scatter and fluorescence of single cells or particles in a stream.
As for `Cc1ccc(-n2ncc3c(=O)[nH]cnc32)c(C)c1`, the inhibition of disassembly is -2.48%.

On to `Cc1cc(C(=O)O)c(S(C)(=O)=O)s1`, for which the inhibition of disassembly is -0.75%.

In the case of `CCOc1ccccc1NC(=O)C1CCC(CNc2c(N3CCOCC3)c(=O)c2=O)CC1` (stereo not given), the inhibition of disassembly was 0.11%.

With `CCn1c(SCC(=O)Nc2nccs2)nnc1-c1ccncc1`, the inhibition of disassembly is 1.46%.

Turning to `Cc1ccccc1N1CC(c2nc3ccccc3[nH]2)CC1=O` (stereo not given), the inhibition of disassembly is 2.43%.

Take `CCOC(=O)N1CCN(C(=O)c2n[nH]c(=O)c3ccccc23)CC1`: the inhibition of disassembly is -0.81%.

With `COc1cccc(-n2c(Cc3cc(=O)[nH]c(=O)[nH]3)nnc2SCC(=O)Nc2ccccc2)c1`, the inhibition of disassembly was -1.55%.

For the compound `CC(c1nnc(SCC(=O)Nc2sccc2C#N)n1-c1ccc(Cl)cc1)N(C)C` (stereo not given), the inhibition of disassembly was 0.73%.

Turning to `Cc1ccccc1C(=O)NCCN=C1NS(=O)(=O)c2ccccc21`, the inhibition of disassembly was -0.63%.

Turning to `O=C(c1ccccc1)c1ccc2nc(N3CCCCC3)c3nncn3c2c1`, the inhibition of disassembly is 3.43%.

For the compound `CCCCC(=O)Nc1cc(C)c2c(=O)oc3ccccc3c2n1`, the inhibition of disassembly is -3.04%.

Take `Fc1ccc2nc(Nc3nc4c(s3)CCCC4)sc2c1`: the inhibition of disassembly is 96.9% (active).

Take `Cc1oc(-c2ccccc2F)nc1CS(=O)(=O)CC(=O)NCCCN(C)C1CCCCC1`: the inhibition of disassembly was -0.8%.

As to `Cc1ccc(-c2nc(CS(=O)CC(=O)N3CCN(c4ncccn4)CC3)c(C)o2)cc1` (stereo not given), the inhibition of disassembly is 4.64%.

Take `Cc1cccc2c1N(CC(=O)OC(C)C)C(=O)C2=O`: the inhibition of disassembly is 1.8%.

As for `COc1cccc(NC(=O)Cn2cnc3sc(C)c(S(=O)(=O)N4CCN(C)CC4)c3c2=O)c1`, the inhibition of disassembly was -0.73%.

On to `CN(C)CCCNC(=O)c1ccc2[nH]c3ccccc3c2c1`, for which the inhibition of disassembly is -0.71%.

For the compound `Cc1ncn(C23CC4CC(CC(O)(C4)C2)C3)n1`, the inhibition of disassembly was -1.21%.

`CCOC(=O)N1CCN(S(=O)(=O)c2cc(Br)cc3c2N(C(=O)C2CC2)CC3)CC1`: the inhibition of disassembly was 3.18%.

As for `O=C(CCCN1C(=O)C2C3C=CC(C3)C2C1=O)N1CCN(c2ccccc2)CC1` (stereo not given), the inhibition of disassembly is -1.14%.

For the compound `CCOc1ccc(CC(=O)Nc2ccc(S(=O)(=O)Nc3cc(C)on3)cc2)cc1OCC`, the inhibition of disassembly is 1.32%.

With `COc1ccc(CC(=O)Nc2c3c(nn2-c2cccc(Cl)c2)CS(=O)C3)cc1` (stereo not given), the inhibition of disassembly is -0.575%.

As to `CCOCCc1c(O)nc(SCC(=O)NCc2ccco2)[nH]c1=O`, the inhibition of disassembly is -2.18%.

In the case of `Cc1cccc(NC(=O)CSc2nnc(NC(=O)CN3CCOCC3)s2)c1`, the inhibition of disassembly is 0.22%.

Take `CCOc1cc2c(cc1OCC)C(C(=O)O)C(c1ccc(OC)c(O)c1)N(C)C2=O` (stereo not given): the inhibition of disassembly was 0.12%.
